A short description of assay [1]: NCI Yeast Anticancer Drug Screen. Data for the rad50 strain (AID 155).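 Also: 0% = growth of vehicle-only cultures of the same strain.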 As to conditions: S. cerevisiae rad50 strain growth inhibition, hits give high values. A digest of the protocol:
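Relative growth inhibition (compound vs vehicle) was measured in yeast with a defined repair-gene alteration.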

Assay [2] in a line: NCI Yeast Anticancer Drug Screen. Data for the mec2-1 strain (AID 157). To be noted: S. cerevisiae mec2-1 strain, hits give high values. A digest of the protocol:
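Yeast mec2-1 mutant treated with compound. Readout: growth inhibition vs vehicle controls.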

Assay [3] in a line: NCI Yeast Anticancer Drug Screen. Data for the sgs1 mgt1 strain (AID 161).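 Also: 0% = growth of cultures given vehicle only.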 As to conditions: S. cerevisiae sgs1 mgt1 strain, hits give high values. A digest of the protocol:
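Mutant yeast exposed to compound; growth scored against vehicle-only wells.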

Assay [4] in a line: NCI Yeast Anticancer Drug Screen. Data for the cln2 rad14 strain (AID 165).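 Also: 0% = growth equal to vehicle treated cultures.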 To be noted: S. cerevisiae cln2 rad14 strain, hits give high values. A digest of the protocol: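 cln2 rad14 yeast strain; compound exposure; growth inhibition read vs vehicle controls.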
A short description of assay [5]: NCI Yeast Anticancer Drug Screen. Data for the bub3 strain (AID 167). As to conditions: S. cerevisiae bub3 mutant strain, hits give high values. A digest of the protocol: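 Screening used yeast with an engineered genetic alteration affecting cell cycle control. Compound-exposed cultures were compared with vehicle cultures, and reduced growth was taken as inhibition.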

Assay [6] can be described thus: NCI Yeast Anticancer Drug Screen. Data for the mlh1 rad18 strain (AID 175). To be noted: S. cerevisiae mlh1 rad18 strain growth inhibition, hits give high values. A digest of the protocol: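 Yeast w/ defined DNA-repair lesions; compound exposure; growth vs vehicle controls → % inhibition.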
The mark [7] stands for this setting: at 5.0 µM (retest, dose inferred, filed as 0.5).
Where [8] appears, read: at 50.0 µM (retest, dose inferred, filed as 5.0).

From PubChem BioAssay (NCI) come the findings set out here.

Compounds without any hit were thinned out: in the full panel of roughly 79,000, 15% have a hit. Values without a mark were called inactive. Calls of active or inactive are those of the source. Rule as the data show it: active = growth inhibition above about 70%; inactive = the rest.

Turning to `ClC1=C(Cl)C(Cl)(Cl)C(Cl)(Cl)C1(Cl)Cl`, the growth inhibition is 55% in assay [1] (setting [7]); 7% in assay [1] (setting [8]); 99.7% (active) in assay [1] (at 50.0 µM); 49% in assay [2] (setting [7]); 99% (active) in assay [2] (setting [8]); 99.5% (active) in assay [2] (at 50.0 µM). Further, the growth inhibition is 59% in assay [3] (setting [7]); 62% in assay [3] (setting [8]); 99.7% (active) in assay [3] (at 50.0 µM); 31% in assay [4] (setting [7]); 98% (active) in assay [4] (setting [8]); 98% (active) in assay [4] (at 50.0 µM). For the same molecule, the growth inhibition was 41% in assay [5] (setting [7]); 98% (active) in assay [5] (setting [8]); 99.4% (active) in assay [5] (at 50.0 µM); 84% (active) in assay [6] (setting [7]); 99% (active) in assay [6] (setting [8]); 99.2% (active) in assay [6] (at 50.0 µM).

For the molecule `N#CC(C#N)=Cc1ccc(Oc2ccccc2)cc1`, the growth inhibition was 2% in assay [1] (setting [7]); 31% in assay [1] (setting [8]); 88.2% (active) in assay [1] (at 50.0 µM); -21% in assay [2] (setting [7]); 54% in assay [2] (setting [8]); 82.1% (active) in assay [2] (at 50.0 µM). Also, the growth inhibition was 13% in assay [3] (setting [7]); 56% in assay [3] (setting [8]); 58.9% in assay [3] (at 50.0 µM); 25% in assay [4] (setting [7]); 62% in assay [4] (setting [8]); 66.3% in assay [4] (at 50.0 µM). Further, the growth inhibition in assay [5] (setting [7]) was -6%; in assay [5] (setting [8]), 90% (active); in assay [5] (at 50.0 µM), 83.7% (active); in assay [6] (setting [7]), 2%; in assay [6] (setting [8]), 77% (active); in assay [6] (at 50.0 µM), 73.9% (active).

Take `Cc1ccccc1P(=O)(c1ccccc1C)c1ccccc1C`: the growth inhibition in assay [1] (setting [7]) is 16%; in assay [1] (setting [8]), 31%; in assay [1] (at 50.0 µM), 0.55%; in assay [2] (setting [7]) it was 16%; in assay [2] (setting [8]), 28%; in assay [2] (at 50.0 µM) it was 12.9%. Also, the growth inhibition in assay [3] (setting [7]) was 10%; in assay [3] (setting [8]), 42%; in assay [3] (at 50.0 µM) it was 13.1%; in assay [4] (setting [7]), 11%; in assay [4] (setting [8]), 51%; in assay [4] (at 50.0 µM), 32.6%. For the same molecule, the growth inhibition in assay [5] (setting [7]) was 24%; in assay [5] (setting [8]) it was 24%; in assay [5] (at 50.0 µM), 32.5%; in assay [6] (setting [7]), 15%; in assay [6] (setting [8]), 45%; in assay [6] (at 50.0 µM), 4.35%.

On to `O=C1c2cc([N+](=O)[O-])cc3cc([N+](=O)[O-])cc(c23)C(=O)N1CCNCCN1C(=O)c2cc([N+](=O)[O-])cc3cc([N+](=O)[O-])cc(c23)C1=O`, for which the growth inhibition in assay [1] (setting [7]) was 86% (active); in assay [1] (setting [8]), 92% (active); in assay [1] (at 50.0 µM), 81.2% (active); in assay [2] (setting [7]), 42%; in assay [2] (setting [8]) it was 89% (active); in assay [2] (at 50.0 µM), 89.2% (active). For the same molecule, the growth inhibition in assay [3] (setting [7]) is 64%; in assay [3] (setting [8]), 94% (active); in assay [3] (at 50.0 µM), 42.4%; in assay [4] (setting [7]), 62%; in assay [4] (setting [8]), 90% (active); in assay [4] (at 50.0 µM), 70.3% (active). The growth inhibition was 61% in assay [5] (setting [7]); 92% (active) in assay [5] (setting [8]); 92.3% (active) in assay [5] (at 50.0 µM); 56% in assay [6] (setting [7]); 92% (active) in assay [6] (setting [8]); 76.3% (active) in assay [6] (at 50.0 µM).

In the case of `COC1OC(CO)C(O)C(OC(=O)c2ccc([N+](=O)[O-])cc2)C1OS(=O)(=O)c1ccc(C)cc1` (stereo not given), the growth inhibition in assay [1] (setting [7]) is 2%; in assay [1] (setting [8]) it was 0%; in assay [1] (at 50.0 µM), 31.8%; in assay [2] (setting [7]), -1%; in assay [2] (setting [8]), 7%; in assay [2] (at 50.0 µM), -0.1%. Further, the growth inhibition is -1% in assay [3] (setting [7]); 0% in assay [3] (setting [8]); 18.7% in assay [3] (at 50.0 µM); -1% in assay [4] (setting [7]); -1% in assay [4] (setting [8]); -2.5% in assay [4] (at 50.0 µM). In addition, the growth inhibition in assay [5] (setting [7]) was 2%; in assay [5] (setting [8]), -2%; in assay [5] (at 50.0 µM), -0.2%; in assay [6] (setting [7]), 27%; in assay [6] (setting [8]), 7%; in assay [6] (at 50.0 µM) it was 10.6%.

Regarding `S=C(Nc1cc(Cl)c(Cl)cc1Cl)SCc1ccccc1`, the growth inhibition is 14% in assay [1] (setting [7]); 97% (active) in assay [1] (setting [8]); 98.7% (active) in assay [1] (at 50.0 µM); 8% in assay [2] (setting [7]); 99% (active) in assay [2] (setting [8]); 99.3% (active) in assay [2] (at 50.0 µM). In addition, the growth inhibition in assay [3] (setting [7]) is 30%; in assay [3] (setting [8]), 99% (active); in assay [3] (at 50.0 µM), 99.2% (active); in assay [4] (setting [7]) it was 12%; in assay [4] (setting [8]) it was 98% (active); in assay [4] (at 50.0 µM) it was 97.8% (active). Besides, the growth inhibition is 39% in assay [5] (setting [7]); 99% (active) in assay [5] (setting [8]); 99.2% (active) in assay [5] (at 50.0 µM); 55% in assay [6] (setting [7]); 99% (active) in assay [6] (setting [8]); 99% (active) in assay [6] (at 50.0 µM).

Regarding `[N-]=[N+]=Nc1c(-c2ccccc2)c(=O)n(-c2ccccc2)c2ccccc12`, the growth inhibition in assay [1] (setting [7]) is -19%; in assay [1] (setting [8]) it was 93% (active); in assay [1] (at 50.0 µM), 88% (active); in assay [2] (setting [7]) it was -20%; in assay [2] (setting [8]), 94% (active); in assay [2] (at 50.0 µM) it was 92.8% (active). The growth inhibition is -10% in assay [3] (setting [7]); 95% (active) in assay [3] (setting [8]); 90% (active) in assay [3] (at 50.0 µM); 12% in assay [4] (setting [7]); 95% (active) in assay [4] (setting [8]); 90% (active) in assay [4] (at 50.0 µM). Further, the growth inhibition in assay [5] (setting [7]) was -2%; in assay [5] (setting [8]), 94% (active); in assay [5] (at 50.0 µM) it was 90% (active); in assay [6] (setting [7]), -13%; in assay [6] (setting [8]), 96% (active); in assay [6] (at 50.0 µM), 86.4% (active).

For `CCCCN(CCCC)C(=O)c1ccc(OC(=O)OCC)c(OC)c1`, the growth inhibition is 4% in assay [1] (setting [7]); 6% in assay [1] (setting [8]); 56.9% in assay [1] (at 50.0 µM); 0% in assay [2] (setting [7]); 10% in assay [2] (setting [8]); 37% in assay [2] (at 50.0 µM). For the same molecule, the growth inhibition is 2% in assay [3] (setting [7]); 31% in assay [3] (setting [8]); 49.8% in assay [3] (at 50.0 µM); 4% in assay [4] (setting [7]); 17% in assay [4] (setting [8]); 8.8% in assay [4] (at 50.0 µM). Also, the growth inhibition in assay [5] (setting [7]) was 2%; in assay [5] (setting [8]), 24%; in assay [5] (at 50.0 µM) it was 85.1% (active); in assay [6] (setting [7]), -2%; in assay [6] (setting [8]), 29%; in assay [6] (at 50.0 µM), 17%.

With `Cc1ccc(S(=O)(=O)NC(Cc2ccccc2)C(=O)CCl)cc1` (stereo not given), the growth inhibition in assay [1] (setting [7]) was 61%; in assay [1] (setting [8]), 99% (active); in assay [1] (at 50.0 µM), 89.9% (active); in assay [2] (setting [7]), 66%; in assay [2] (setting [8]), 99% (active); in assay [2] (at 50.0 µM) it was 92.8% (active). The growth inhibition is 74% (active) in assay [3] (setting [7]); 98% (active) in assay [3] (setting [8]); 88.8% (active) in assay [3] (at 50.0 µM); 44% in assay [4] (setting [7]); 88% (active) in assay [4] (setting [8]); 84.8% (active) in assay [4] (at 50.0 µM). The growth inhibition in assay [5] (setting [7]) is 79% (active); in assay [5] (setting [8]), 99% (active); in assay [5] (at 50.0 µM), 84.5% (active); in assay [6] (setting [7]) it was 86% (active); in assay [6] (setting [8]), 98% (active); in assay [6] (at 50.0 µM), 84.7% (active).

For `CC(=O)OC1CCC2(C)C3CCC4(C)C(CCC4(Br)C(=O)CBr)C3CC(Br)C2(Br)C1` (stereo not given), the growth inhibition in assay [1] (setting [7]) is -1%; in assay [1] (setting [8]) it was 19%; in assay [1] (at 50.0 µM) it was 68.8%; in assay [2] (setting [7]), -5%; in assay [2] (setting [8]) it was 15%; in assay [2] (at 50.0 µM) it was 52.2%. Also, the growth inhibition is -5% in assay [3] (setting [7]); 10% in assay [3] (setting [8]); 53.4% in assay [3] (at 50.0 µM); -2% in assay [4] (setting [7]); 9% in assay [4] (setting [8]); 26.9% in assay [4] (at 50.0 µM). The growth inhibition in assay [5] (setting [7]) was -3%; in assay [5] (setting [8]) it was 7%; in assay [5] (at 50.0 µM), 49.5%; in assay [6] (setting [7]), 3%; in assay [6] (setting [8]), -3%; in assay [6] (at 50.0 µM), 76.4% (active).
